Test results taken from PubChem BioAssay (NCI).
The panel holds about 83,000 compounds, 20% with a hit somewhere; the sample as a whole holds those more often.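 Values shown are percent growth following 48 h exposure of cells in 96-well plates to a single concentration of compound; below 10 was considered active.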 Values without a mark were called inactive. Activity calls are given as the source filed them.

Legend:
Experiment in all cases: NCI-60 one-dose screen, 48 h (100 = growth as untreated, 0 = no growth, -100 = all killed)
Conditions in all cases: 10 µM unless noted
HCT-15 colon = test system: HCT-15 colon
HT29 colon = test system: HT29 colon
SNB-75 CNS = test system: SNB-75 CNS
SNB-19 CNS = test system: SNB-19 CNS
U251 CNS = test system: U251 CNS
PC-3 prostate = test system: PC-3 prostate
SK-MEL-5 melanoma = test system: SK-MEL-5 melanoma
UACC-62 melanoma = test system: UACC-62 melanoma
SK-MEL-28 melanoma = test system: SK-MEL-28 melanoma
LOX IMVI melanoma = test system: LOX IMVI melanoma

SMILES | growth (HCT-15 colon) | growth (HT29 colon) | growth (SNB-75 CNS) | growth (SNB-19 CNS) | growth (U251 CNS) | growth (PC-3 prostate) | growth (SK-MEL-5 melanoma) | growth (UACC-62 melanoma) | growth (SK-MEL-28 melanoma) | growth (LOX IMVI melanoma)
CCN(CC)CCOC(=O)C(OC(C)C)(c1ccccc1)c1ccccc1 | 96.4% | 79.7% | 88.3% | 96.2% | 101% | 83.7% | 97.6% | 103% | 99.6% | –
Brc1ccc2c(c1)c(-c1nc(-c3c[nH]c4ncccc34)cs1)cn2CCN1CCOCC1 | 35.5% | 57.8% | 56.4% | 71.6% | 52.8% | 30.3% | 51.3% | – | 94.5% | 66.7%
CC[C@]12C=CCN3CC[C@]4(C(=C(C(=O)OC)C1)Nc1cc(OC)c(OC(C)=O)cc14)[C@@H]32 | 21% | 0.643% (active) | 50.6% | 32.2% | 3.52% (active) | 22.5% | -33.4% (active) | – | – | -24% (active)
Cc1ccc(S(=O)(=O)C(Cl)(Cl)Cl)cc1 | 100% | 89% | 81.5% | 102% | 88.7% | 67.4% | 99.9% | – | 107% | 98.3%
COC(=O)[C@@H](C)C[C@H](Cc1ccccc1)NC(=O)c1csc([C@@H](C[C@H](C(C)C)N(C)C(=O)[C@@H](NC(=O)C23CC(NC(C)=O)(C2)C3)C2CC2)OC(C)=O)n1 | 92% | 20.9% | 14% | 65.3% | 33.1% | 44.4% | 30.5% | – | 61.3% | 31.7%
CC(C)CCC(=O)O[C@H]1CC[C@H]2[C@@H]3CCC4=CC(=O)CC[C@]4(C)[C@H]3CC[C@]12C | 97.4% | 106% | 82.6% | 105% | 99.2% | 92.8% | 96.5% | – | 99.8% | 97.9%
COc1cccc(/C=C/[N+](=O)[O-])c1 | -9.58% (active) | -48.6% (active) | 68.1% | 71.8% | 54.4% | 63.6% | 80.6% | 92.6% | 50.2% | –
O=C(O)C1C(C(=O)O)C2(Cl)C(Cl)=C(Cl)C1(Cl)C2(Cl)Cl.[Hg] (configuration not stated) | 87% | 82.2% | 86.6% | 96.9% | 44.7% | 76.2% | 85.3% | – | 96.7% | 85.2%
NC(=S)c1cn(C2OC(CO)C(O)C2O)c2ncnc(N)c12 (configuration not stated) | -11.2% (active) | 2.78% (active) | -8.8% (active) | 9.97% (active) | -7.25% (active) | 6.45% (active) | -73.7% (active) | -77.1% (active) | -40.3% (active) | –
COc1cccc2c1c(C(=O)C(=O)Nc1cc(C)no1)cn2Cc1ccc(F)cc1 | 29.5% | 24.8% | 53.6% | 66% | 51.7% | 62.5% | 36.3% | 38.7% | 68.3% | –
CC1CN1CCCCN1CC1C (configuration not stated) | 103% | 87% | 81.1% | 109% | 104% | 95% | 107% | 113% | 100% | –
CC1(C)[C@H](O)[C@H](F)C[C@@]2(C)Oc3ccc(C(=O)Nc4ccc5c(c4)NC(=O)C54CCN(CCCCC#N)CC4)cc3C[C@H]12 | 45.7% | 16% | 46.8% | 32.2% | 10.6% | 24.4% | -60.7% (active) | -24.4% (active) | 4.12% (active) | –
O=C(O)c1c(Cl)n(Cc2ccc(O)cc2)c2ccc(O)cc12 | 118% | 110% | 80.6% | 106% | 106% | 72.4% | 85.8% | 98.9% | 100% | –
COC(=O)[C@@H](C)C[C@H](Cc1ccccc1)NC(=O)c1csc([C@@H](C[C@H](C(C)C)N(C)C(=O)C2(NC(=O)[C@H]3CCCCN3C)CCC2)OC(C)=O)n1 | 17.1% | 5.81% (active) | 28.5% | 73.2% | 6.93% (active) | 19.4% | -43.7% (active) | 40% | 57% | –
COc1ccc2c(c1)c(-c1nc(-c3c[nH]c4ncccc34)cs1)cn2CCN1CCOCC1 | 31.4% | 45.8% | 49.7% | 67% | 45.6% | 34.1% | 25.4% | – | 68.4% | 45.4%
Cc1cc(N(CCCl)CCCl)ccc1/C=N\NC(=O)c1ccncc1 | 88.9% | 98.3% | 87.1% | 106% | 90.5% | 88.9% | 76.1% | 53.1% | 99.7% | –
Cc1ccc(Nc2nc3c(s2)C2=CC[C@@H]4[C@H](CC[C@]5(C)C(=O)CC[C@@H]45)[C@@]2(C)CC3)cc1 | 17% | 15% | 28.7% | 55.4% | 33.4% | 33% | 56.6% | 68.3% | 37.6% | –
CC(=O)O[C@H]1C(=O)[C@@]2(C)[C@H]([C@H](OC(=O)c3ccccc3)[C@]3(O)C[C@H](OC(=O)[C@H](OC(=O)OC[C@@H]4COC(C)(C)O4)[C@@H](NC(=O)c4ccccc4)c4ccccc4)C(C)=C1C3(C)C)[C@]1(OC(C)=O)CO[C@@H]1C[C@@H]2O | 3.91% (active) | -2.35% (active) | -15.6% (active) | 12.7% | 17% | 22.1% | 22% | 24.2% | 52% | –
Fc1ccc2c(c1)c(-c1nc(-c3c[nH]c4ncccc34)cs1)cn2CCCCN1CCCCC1 | -72% (active) | -97% (active) | -70.5% (active) | -88.5% (active) | -87.7% (active) | -86.5% (active) | -83.1% (active) | – | -86.9% (active) | -79.3% (active)
C[n+]1c(/C=C/c2ccc(N(CCCl)CCCl)cc2)sc2ccccc21 | 82.2% | 40.9% | 74.5% | 60.9% | 30.1% | 36% | 61.1% | – | 81.4% | 36.6%
Cn1cc(-c2csc(-c3cn(CCCCN4CCCCC4)c4ccccc34)n2)c2cccnc21 | -74.9% (active) | -85.6% (active) | 53.1% | -32.1% (active) | -72.3% (active) | 51.3% | -92.1% (active) | – | -79.2% (active) | -72.6% (active)
CN1C(=O)C(=Cc2cn(CCCCCCn3c4ccccc4c(=O)c4ccccc43)c3ccccc23)C(=O)N(C)C1=O | 92.1% | 96.1% | 91.4% | 104% | 99.2% | 89.8% | 94.3% | – | 98% | 93%
